Source: paper PMC7819943, “Rice protein-binding microarrays: a tool to detect cis-acting elements near promoter regions in rice”
In all, about 35,000 sequences were measured (“fluorescence intensity (a.u.)”: median about 10,000, highest 2% from about 52,000 on). The sample holds the highest values, similar sequences and a random draw of the others, so the mix is not that of the screen.

molecular target: T1, OsWOX13 (Oryza sativa, UniProt Q5QMM3 1-267); assay: protein-binding microarray (RPBM); PBS, 2% BSA, 51.3 ng/ul salmon testes DNA, 50 uM zinc acetate, 200 nM TF, 25 C, 1 h; high values mean tight binding; settings: protein: recombinant; tags: N-terminal polyhistidine and DsRed monomer fusion (pET32a); label: CyDye5-dUTP incorporated in the synthesized complementary strand; 3' TTTTT single-stranded linker to array surface; dsDNA, one strand shown
T1 sequence: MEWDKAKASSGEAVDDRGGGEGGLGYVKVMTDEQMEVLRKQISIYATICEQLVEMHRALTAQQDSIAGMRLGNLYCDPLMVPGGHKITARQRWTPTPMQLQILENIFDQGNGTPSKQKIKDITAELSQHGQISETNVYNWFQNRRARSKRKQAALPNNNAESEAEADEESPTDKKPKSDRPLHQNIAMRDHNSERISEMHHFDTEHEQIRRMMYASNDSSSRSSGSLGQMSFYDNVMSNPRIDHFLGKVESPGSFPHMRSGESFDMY
Method in brief: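 Binding signal is reported as fluorescence intensity per feature (arbitrary units) from an Axon 4000B scanner. Incubation used 200 nM of each Ni–NTA-purified, N-terminally polyhistidine- and DsRed-fused transcription factor from E. coli BL21-CodonPlus on a double-stranded custom Agilent array for 1 h at 25 °C, with 50 µM zinc acetate in the buffer, followed by washing.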

First: TTGATAGTAAATCAAACATTAATAAAGGCCTGTTCACTTTCGGAGTCACCTAGTGCAG
Second: CCAGATTGAGCTGTTGCGCACCACCATCCTGACCAGCTGCCGGAGTCACCTAGTGCAG
The binding signal of the first is lower: 8860 fluorescence intensity (a.u.) for the first, 17400 fluorescence intensity (a.u.) for the second.

First: ATGACAGCAATTCCGATATCTAATAAGATTGAAAATATTGCGGAGTCACCTAGTGCAG
Second: CCAAATGATATAATCATGGCACATGGAGTACTGCTTAAGACGGAGTCACCTAGTGCAG
The binding signal of the first is higher: 14800 fluorescence intensity (a.u.) for the first, 9170 fluorescence intensity (a.u.) for the second.

Going from “CTAAAATTGGAGACGTCACTACAAACGTACGCACTCTTTGCGGAGTCACCTAGTGCAG” to “GAAATAGATTAATTATAGCTAAAACATTTTCTCGACCTTGCGGAGTCACCTAGTGCAG”, the binding signal rises from 6760 fluorescence intensity (a.u.) to 52800 fluorescence intensity (a.u.).

Compared with “ATGAGATAAATTGATTGTTAACCATGTATGTCTCTAAGGTCGGAGTCACCTAGTGCAG”, “CGGCGTTAATTGTCCTTCGATCCATTATTACAGAAACACTCGGAGTCACCTAGTGCAG” is lower in binding signal: 56400 fluorescence intensity (a.u.) for the first, 15400 fluorescence intensity (a.u.) for the second.

Going from “ATTAAAACTTAATTAAATATACTAATAGCTTTCTCATTTTCGGAGTCACCTAGTGCAG” to “AGATAATTTAATTGTTAACCATGTATGGCTGTAAGGGTATCGGAGTCACCTAGTGCAG”, the binding signal rises from 7350 fluorescence intensity (a.u.) to 43900 fluorescence intensity (a.u.).

First: TAAGATAAATTAATTGGTAACCTTGTATGTCCATAAGGGTCGGAGTCACCTAGTGCAG
Second: AAAATTGAAATTTTCAACATTAAATTTGGATTAGATTTTGCGGAGTCACCTAGTGCAG
The binding signal of the first is higher: 45400 fluorescence intensity (a.u.) for the first, 19200 fluorescence intensity (a.u.) for the second.

Compared with “AGTAAATTGGTGTATGATTAGATTAACATGTTAAATGTATCGGAGTCACCTAGTGCAG”, “TAGAATAAATTGATTTAATTAAATGTAACATTAAATATATCGGAGTCACCTAGTGCAG” is lower in binding signal: 53500 fluorescence intensity (a.u.) for the first, 10100 fluorescence intensity (a.u.) for the second.

Compared with “GATTAATTAATTATTATCCATTGTACACTTCGAAAATTGGCGGAGTCACCTAGTGCAG”, “GTACATTTTAATGATTATATTATGATGATGAAAATTGTATCGGAGTCACCTAGTGCAG” is lower in binding signal: 60500 fluorescence intensity (a.u.) for the first, 15300 fluorescence intensity (a.u.) for the second.

First: TTTAATTGGTTAAATGAACTATGTAATGTTATAATTATATCGGAGTCACCTAGTGCAG
Second: GGGGATAATTTTGTAGCTCGATGACAAGTTGATTTGGTGTCGGAGTCACCTAGTGCAG
The binding signal of the first is higher: 33200 fluorescence intensity (a.u.) for the first, 19200 fluorescence intensity (a.u.) for the second.

First: ATCGAATTGAGGGAGATAAATTGATCTTGTTTTAATAATTCGGAGTCACCTAGTGCAG
Second: CTTTAATTACCACCCGATCTCACCAACAAGCGGGGCAGCTCGGAGTCACCTAGTGCAG
The binding signal of the first is lower: 3450 fluorescence intensity (a.u.) for the first, 20400 fluorescence intensity (a.u.) for the second.

Compared with “AAACGATTGATCACAATCCACGCATCGTGCCTCTCTCGCCCGGAGTCACCTAGTGCAG”, “GTCTCGTAATTTTCTGTTGAACTATGTAATTGATTTCTTTCGGAGTCACCTAGTGCAG” is lower in binding signal: 14300 fluorescence intensity (a.u.) for the first, 10500 fluorescence intensity (a.u.) for the second.

Going from “TGCCACTCAAGTACAATTATTCCCATTAATTCGCTCCATTCGGAGTCACCTAGTGCAG” to “TGTGATGTATTTGATTTATGATGTATTTATTTGTGTGTATCGGAGTCACCTAGTGCAG”, the binding signal rises from 5600 fluorescence intensity (a.u.) to 20700 fluorescence intensity (a.u.).

Going from “AGTAATAAATTGATTGTATGTTATCTGGTGGTCTGAAACTCGGAGTCACCTAGTGCAG” to “ACTTAATTGGATAGATAAATTTAAGTTATATTTAATATGGCGGAGTCACCTAGTGCAG”, the binding signal rises from 57400 fluorescence intensity (a.u.) to 64900 fluorescence intensity (a.u.).

Going from “CAAATATATTATAAAATTGCATTTAATAAAACTTATTTGGCGGAGTCACCTAGTGCAG” to “GCATGACAAATGGCGTTAATTAGTCCACAAATAATATATACGGAGTCACCTAGTGCAG”, the binding signal falls from 3450 fluorescence intensity (a.u.) to 3210 fluorescence intensity (a.u.).

First: CCGGGGATTGATTTGCCGAGTGTATTATTGATCGTATGATCGGAGTCACCTAGTGCAG
Second: ATTGATTGAGAAAATAATGTTGGTGAATAAATTGTTATATCGGAGTCACCTAGTGCAG
The binding signal of the first is higher: 53500 fluorescence intensity (a.u.) for the first, 40700 fluorescence intensity (a.u.) for the second.

Going from “TTATGATATATTGATCGTAGGATTGGGATTGGGATCCTATCGGAGTCACCTAGTGCAG” to “AATTTAATTAATGACAAATATAATTAGCTCTCTATCCAGGCGGAGTCACCTAGTGCAG”, the binding signal rises from 15800 fluorescence intensity (a.u.) to 55500 fluorescence intensity (a.u.).

Going from “ATAAGTTAATTTAAATAAATGGAGTAGAATATTATGATAGCGGAGTCACCTAGTGCAG” to “TGAATTACTCAATTGAATTGGTGTTATGTAATAAACTGCTCGGAGTCACCTAGTGCAG”, the binding signal falls from 26300 fluorescence intensity (a.u.) to 5970 fluorescence intensity (a.u.).

Compared with “AGCTCTATAATTTTACAATTTAAAATTATATTATATAAAGCGGAGTCACCTAGTGCAG”, “GCATGTTGATTATACCAGTAAGTTTCACGCACGCACACCGCGGAGTCACCTAGTGCAG” is lower in binding signal: 20400 fluorescence intensity (a.u.) for the first, 13000 fluorescence intensity (a.u.) for the second.

First: ACATGTTAATTTTAACATTGACTAATAGTAAGTAGTGAGCCGGAGTCACCTAGTGCAG
Second: AAAGGGATGAGATTGAAGCAATTCCCGTGACTAGAAAACGCGGAGTCACCTAGTGCAG
The binding signal of the first is higher: 25000 fluorescence intensity (a.u.) for the first, 3320 fluorescence intensity (a.u.) for the second.

Compared with “AAATTTAAATTTGAAGTTGATTTTAAGATATTTTCAACGTCGGAGTCACCTAGTGCAG”, “TTAGTTTATACTCAATTAATCATTCGCTAATGGCTTACCTCGGAGTCACCTAGTGCAG” is lower in binding signal: 21000 fluorescence intensity (a.u.) for the first, 5920 fluorescence intensity (a.u.) for the second.

First: ACTGATAGAATTAGCTCTATGCATAATGCATGGCTGTCTCCGGAGTCACCTAGTGCAG
Second: AAAGATTGAAACTCTGAACATTTAGGACAACGAACATCATCGGAGTCACCTAGTGCAG
The binding signal of the first is higher: 34300 fluorescence intensity (a.u.) for the first, 14000 fluorescence intensity (a.u.) for the second.

Compared with “CAAACAAGCCAGCTCAATCAATCATCGAGCTAGCTGAGCTCGGAGTCACCTAGTGCAG”, “CTCTGTAACTATATAATTTCGTGCCAGATCGAAACTATGTCGGAGTCACCTAGTGCAG” is lower in binding signal: 8080 fluorescence intensity (a.u.) for the first, 4040 fluorescence intensity (a.u.) for the second.

Going from “GGTGTGTTTATAATTAATATACAGATTGTGTCACATTGTTCGGAGTCACCTAGTGCAG” to “AATAAAATAATAATTATATAATTTTAGTAAGATAATTGAACGGAGTCACCTAGTGCAG”, the binding signal rises from 8600 fluorescence intensity (a.u.) to 19200 fluorescence intensity (a.u.).

Going from “ATATTTGATTAGATCGGTAATGGATGGCTATAACGTATGCCGGAGTCACCTAGTGCAG” to “GATAAATTGACAATATTACCAAAATTTTAGTAAGATTGGCCGGAGTCACCTAGTGCAG”, the binding signal rises from 58500 fluorescence intensity (a.u.) to 64900 fluorescence intensity (a.u.).

Compared with “ATGATTGATCGATCATCAAGCTAAAGATAATGCTATGCAACGGAGTCACCTAGTGCAG”, “TTTATGATTATATTCGTAATGCTACATAATTTGATATGATCGGAGTCACCTAGTGCAG” is lower in binding signal: 55100 fluorescence intensity (a.u.) for the first, 28100 fluorescence intensity (a.u.) for the second.

First: TCAAGCTGCTAATCAATTGATATCAACTATATTATGGAAACGGAGTCACCTAGTGCAG
Second: GTCAATCATTGTTCTATGAGCTAGATGATAAAGATGACAACGGAGTCACCTAGTGCAG
The binding signal of the first is higher: 14600 fluorescence intensity (a.u.) for the first, 8180 fluorescence intensity (a.u.) for the second.

First: GAGCTATTAGATTGGCTATAGATAAATTAGAGCTAGTAGTCGGAGTCACCTAGTGCAG
Second: CAACTATTATATAAATTGGCTATTATATTAGCTATAGATGCGGAGTCACCTAGTGCAG
The binding signal of the first is higher: 31600 fluorescence intensity (a.u.) for the first, 11400 fluorescence intensity (a.u.) for the second.

Compared with “TTATATTAATTGGCTATTAGATTAGCTATAGATAAATTGGCGGAGTCACCTAGTGCAG”, “AGATAATTAAGTATTTTACGTAAAATAAGATAGTATTAATCGGAGTCACCTAGTGCAG” is lower in binding signal: 60400 fluorescence intensity (a.u.) for the first, 5240 fluorescence intensity (a.u.) for the second.

For “TATATATGAGCTATTAGATTGGCTATGGATGAATTGGAGCCGGAGTCACCTAGTGCAG”, the binding signal was 4900 fluorescence intensity (a.u.).
